Source: PubChem (National Center for Advancing Translational Sciences (NCATS))
Luciferase inh – blocks purified firefly luciferase enzyme activity | purified P. pyralis luciferase, luminescence, biochemical | Potency, µM (series often up to 115 µM), actives largely listed as inhibitors | hit rate 2.5% among 76,000; note: nearly all actives have a fitted effect of over 65% in size
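FLuc 10nM, D-luciferin 10uM, ATP 10uM, Mg acetate 10mM, Tris acetate pH 7.5, Tween/BSA; cpd qHTS; enzyme added last; CCD luminescence.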
hNpr1 antagonist – human Npr1 receptor antagonism; hit rate 1.6% among 76,000; HEK293 hNpr1 GloSensor cGMP, ANP-stimulated luminescence; Potency, µM (series often up to 46.3 µM), for the others: at the highest dose activity change, negative = inhibition, hits mostly inhibitors; P16066; calls by dose curve; note: nearly all actives have a fitted effect of over 60% in size
Target sequence (P16066 whole entry, looked up): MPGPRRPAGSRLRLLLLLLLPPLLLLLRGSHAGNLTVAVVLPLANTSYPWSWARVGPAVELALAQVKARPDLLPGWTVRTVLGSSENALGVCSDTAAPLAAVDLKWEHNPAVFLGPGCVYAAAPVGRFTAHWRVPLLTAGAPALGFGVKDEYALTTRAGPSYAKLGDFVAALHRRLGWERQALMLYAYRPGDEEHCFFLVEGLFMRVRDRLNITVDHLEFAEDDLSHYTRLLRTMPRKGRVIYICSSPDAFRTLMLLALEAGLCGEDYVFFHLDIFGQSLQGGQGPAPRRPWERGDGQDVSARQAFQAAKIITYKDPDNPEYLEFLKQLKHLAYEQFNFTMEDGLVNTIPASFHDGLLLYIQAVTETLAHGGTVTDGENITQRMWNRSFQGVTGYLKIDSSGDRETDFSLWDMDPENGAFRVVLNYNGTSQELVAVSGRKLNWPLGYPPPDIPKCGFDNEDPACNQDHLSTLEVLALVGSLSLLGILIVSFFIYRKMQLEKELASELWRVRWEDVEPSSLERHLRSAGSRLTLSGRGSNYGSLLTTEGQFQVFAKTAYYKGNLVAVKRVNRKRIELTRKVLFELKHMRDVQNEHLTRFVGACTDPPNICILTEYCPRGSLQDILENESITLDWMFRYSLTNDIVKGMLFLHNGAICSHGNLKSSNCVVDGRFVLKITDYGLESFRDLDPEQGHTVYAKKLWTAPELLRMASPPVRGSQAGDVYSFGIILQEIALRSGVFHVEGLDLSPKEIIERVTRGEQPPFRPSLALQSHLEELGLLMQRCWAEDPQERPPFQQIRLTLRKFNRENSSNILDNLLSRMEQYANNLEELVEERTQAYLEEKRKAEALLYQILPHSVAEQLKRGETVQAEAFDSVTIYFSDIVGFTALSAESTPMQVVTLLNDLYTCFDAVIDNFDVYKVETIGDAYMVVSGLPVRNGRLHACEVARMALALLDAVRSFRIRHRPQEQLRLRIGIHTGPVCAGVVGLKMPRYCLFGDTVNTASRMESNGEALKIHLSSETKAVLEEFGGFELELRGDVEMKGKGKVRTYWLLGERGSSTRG
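HEK293 cells stably expressing human Npr1 and cGMP GloSensor pGS-40F, loaded 2 h with 2% GloSensor reagent, given compound 30 min at room temperature. Luminescence read before and 20 min after 0.1 nM hNppA.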
GPT2 inh – blocks human glutamate pyruvate transaminase 2; Q8TD30; Recombinant GPT2, coupled pyruvate oxidase/HRP Amplex Red fluorescence; Potency, µM (top dose mostly 57.7 µM), inactives show at the top dose activity change, negative = inhibition, most hits filed as inhibitors; hit rate 0.25% among 100,000; AID 1671188; note: nearly all actives have a fitted effect of over 60% in size
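Fluorescence of coupled pyruvate oxidase/HRP/Amplex Red system (50uM Amplex, 30 min, dark) reports pyruvate formed by GPT2. Enzyme reaction: 10ng/uL GPT2, 2mM L-alanine, 250uM a-KG, 30 min room temperature, pH 7.5; 50uM AOA control.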
HEK293 tox – HEK 293 cell cytotoxicity. HEK 293 viability, ATP luminescence (CellTiter-Glo), 48-72 h. Potency, µM (highest dose often 115 µM), for the others: at the highest dose activity change, negative = cytotoxicity, most hits filed as inhibitors. hit rate 6.6% among 94,000. AID 1345083; note: nearly all actives have a fitted effect of over 60% in size
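250 HEK 293 cells/well; compound by pintool; incubated 48 or 72 hr at 37 degree Celsius; CellTiter-Glo added, 10 min RT, luminescence imaged.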
NIH3T3 tox – cytotoxic compounds in NIH 3T3 cells | NIH 3T3 viability, CellTiter-Glo ATP luminescence, 48-72 h | hit rate 4.3% among 94,000 | AID 1345082 | Potency, µM (top dose mostly 96.7 µM), without a hit: top-dose activity change, negative = cytotoxicity, hits mostly inhibitors; note: nearly all actives have a fitted effect of over 55% in size
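First NIH 3T3 cells are plated at 400 cells/well; next compound is pinned in; then plates incubate 48 or 72 hr at 37 °C; finally CellTiter-Glo is added and luminescence read after 10 min.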
* hit, by the source's call; i = inactive; ? = inconclusive; . = not tested or not shown; [ ] = remark or other dose. An excerpt weighted towards active compounds, which were near 10% of everything screened. Unless noted, calls come from the whole dose curve; as a rule, active = well fitted curve in the direction sought with a large enough effect; inconclusive = small, poorly fitted or top-dose-only effect, or another doubt; inactive = no such curve, though single readings can be large; an effect the other way counts as inactive or inconclusive. % is set by controls: 0 for no effect and ±100 for the full control effect; potency is the fitted concentration of half-maximal effect.

SMILES	Luciferase inh	hNpr1 antagonist	GPT2 inh	HEK293 tox	NIH3T3 tox
O=C(N1CCN(C/C=C/c2ccccc2)CC1)C12CNCC1CNC2 (stereo not drawn)	i	-6%	2%	?	?
O=C(NCCc1nc(-c2ccccc2)cs1)c1ccc2nccn2c1	i	-17%	i	40µM*	?
CC(C)c1noc(C2CCCN(Cc3cn(C(C)C)c4ccccc34)CCC(=O)NCC2)n1 (stereo not drawn)	i	-7%	i	40µM*	?
CSc1ccc(C(=O)N2CC(=O)N(Cc3cccc(F)c3)CC(O)C2)cc1 (stereo not drawn)	.	.	.	-18%	?
CN(c1cc(=O)c2ccnc(NCc3ccc4c(c3)OCO4)c2o1)C1CCOCC1	i	-2%[70.6 µM]	1%[88.5 µM]	89µM*	32µM*
O=C(NCc1cccs1)c1ccc2nnc(-c3cccc(C(F)(F)F)c3)n2c1	.	.	-10%	?	?
COc1ccc(CN2Cc3[nH]cnc3C[C@H]2c2nc(-c3ccc4ccccc4c3)no2)cc1	i	-20%	?	45µM*	40µM*
O=C(NCCc1noc(-c2ccncc2)n1)c1ccccc1F	i	-13%	-4%	2%	-19%
Cc1cc(C)n(CCC(=O)N2CCC(CCOc3ccc(F)cc3)C2)n1 (stereo not drawn)	i	?	1%	79µM*	-22%
CN(CC1CCOC1)S(=O)(=O)c1cc(F)cc(F)c1 (stereo not drawn)	i	-1%	i	-5%	0%
COc1ccc(C(=O)Nc2ccc3c(c2)CN(Cc2ccc(OC)cc2OC)C(=O)C(C)O3)cc1 (stereo not drawn)	i	-24%	-5%	?	-27%
COc1ccc2nc(C[C@@H]3C[C@@H](C(C)C)[C@H](CNC4CCCCC4)C=C3C)[nH]c2c1	i	-12%[70.6 µM]	i	28µM*	22µM*
CNC(=O)c1cc(C2CC2)nc2c1c(C1CCCN1C(=O)c1cccc(OC)c1)nn2C (stereo not drawn)	.	.	.	3%	i
O=C(NC1CCCC1)C1CCCN1Cc1ccc(-c2cncnc2)cc1 (stereo not drawn)	.	.	-3%[88.5 µM]	?	?
COc1ccccc1Nc1ccnc(N2CCN(C(=O)Nc3ccc(Cl)cc3)CC2)n1	.	.	i	40µM*	40µM*
COc1ccccc1NC(=O)O[C@H]1COCCN(c2nc3ccccc3s2)C1	i	-8%[70.6 µM]	i	?	?
O=C(Nc1ccc([C@@H](O)[C@H]2COCC(=O)N2Cc2ccc(F)cc2)cc1)c1ccc2c(c1)OCO2	?	2%	i	?	-29%
Cc1nnc2ccc(NCc3ccc(F)cc3)nn12	?	?	3%	?	?
CN1CCC2(C1)CN(CC1CCOCC1)c1ccc(C(=O)NCCc3ccccc3)cc12 (stereo not drawn)	i	7%[70.6 µM]	i	?	?
Cc1ccc(-c2ccccc2CN)c(C)c1	.	.	1%[88.5 µM]	112µM*	100µM*
N#Cc1ccc(CN2CCCCCCNC(=O)[C@@H]3CCC[C@@H]32)cc1	i	-12%	i	?	-26%
COc1ccc(-c2cccc(C(=O)N3CCN(C(=O)c4ccccn4)CC3)c2)nn1	.	.	.	-6%	i
COc1ccc(CN2Cc3[nH]cnc3C[C@H]2C(=O)NCc2ccc(C#N)cc2)c2ccccc12	i	-19%	-2%	?	79µM*
O=C(NCC1CCCCC1)C1CN(c2ccnc3ccnn23)C1	.	.	-2%	25µM*	-27%
Cn1ccnc1CN1C[C@@H](F)[C@@H](OCc2nc3ccc(C(F)(F)F)cc3[nH]2)C1	i	-1%[70.6 µM]	-16%[88.5 µM]	-12%[172 µM]	-2%[138 µM]
SMILES	Luciferase inh	hNpr1 antagonist	GPT2 inh	HEK293 tox	NIH3T3 tox
CN(C)c1ccc(CN2CC[C@H](c3nc4cc(Cl)ccc4o3)C2)cc1	?	?	2%[88.5 µM]	?	112µM*
Cc1ccncc1C(=O)N1CCC(N2C(=O)C3(CCCC3)C2c2scnc2C)CC1 (stereo not drawn)	.	.	-3%	-7%	i
COc1cc(CNC(=O)c2ccc3c(c2)NC(C)(CNc2ccccc2)CO3)cc(OC)c1 (stereo not drawn)	i	1%	3%	35µM*	?
CC1(NC(=O)C2CC2)CN(Cc2nc(-c3cccc(N4CCOCC4)c3)cs2)C1	40µM*	-2%[70.6 µM]	i	?	-20%[138 µM]
COCCN[C@@H]1C[C@@H]2c3[nH]c4ccccc4c3C[C@@H](C(=O)OC)N2[C@H](c2ccc(F)c(F)c2)C1	i	?	-8%	22µM*	25µM*
O=C(CNC(=O)c1ccc(-c2cnc3ccccc3c2)cc1)NCc1ccc2c(c1)OCO2	.	.	.	50µM*	-26%
O=C(c1cccc(F)c1)N1CCN(C(=O)c2nnn3c2COC(c2ccc(F)cc2)C3)CC1 (stereo not drawn)	i	?	i	?	-18%
Cc1noc(C)c1-c1cc2cc(C(C)C)oc2c(NCc2cccnc2)n1	i	2%[70.6 µM]	-24%[88.5 µM]	?	?
c1csc(CN2CCC(Oc3ccccc3-c3nc(-c4cnccn4)no3)C2)c1 (stereo not drawn)	i	-13%	3%	?	?
Nc1ncccc1CN1CC(COc2ccccc2)C2(C1)CN(c1ccccc1)C2 (stereo not drawn)	i	-30%[70.6 µM]	-2%[88.5 µM]	35µM*	40µM*
Cc1cc(C)n(CCC(=O)NCCc2noc(-c3ccccc3)n2)n1	i	0%	i	0%	2%
Cn1cncc1CNC(=O)c1cc(-c2ccc(F)cc2)cc2ncn(C)c12	i	0%[70.6 µM]	2%[88.5 µM]	-4%[172 µM]	?
Cc1noc(C)c1Cn1cc2c3c(cccc31)[C@H](CC(C)C)N[C@H](C(=O)NCc1ccco1)C2	i	-18%	-12%	?	20µM*
CCNC(=O)O[C@@H]1CO[C@H]2[C@@H]1OC[C@@H]2NC(=O)Nc1ccc(C(C)C)cc1	i	2%[70.6 µM]	?	-20%[172 µM]	0%[174 µM]
O=C(NCCc1ccc(F)cc1)c1nc2cccnc2n(Cc2ccccc2)c1=O	.	.	1%	?	?
COc1ccc(CNC(=O)[C@@H](C)C2CC[C@@]3(C)CC[C@H](NC(=O)COc4ccccc4)[C@@H](C)[C@@H]3[C@H]2O)cc1 (stereo partly drawn)	i	?	i	22µM*	32µM*
COCCc1noc(-c2nc(-c3ccc4c(c3)OCO4)no2)n1	18µM*	-17%	i	?	-4%
Cn1cc(Cl)cc1C(=O)N1CCCC(c2ccc(C(=O)O)cc2)C1 (stereo not drawn)	i	7%	i	-9%	?
Cc1ccsc1C(=O)N1CCCN(c2cc(-c3ccc(Cl)cc3)[nH]n2)CC1	i	?	-14%	32µM*	?
CC(C)N1CC[C@H](c2nnc(-c3ccccc3F)o2)C1	40µM*	3%[70.6 µM]	-12%[88.5 µM]	i	i
COc1cccc(CNC(=O)c2ccc3nnc(-c4cccc(C(F)(F)F)c4)n3c2)c1	.	.	i	45µM*	?
